Sampled rows, rich in hits. Any-hit rate of the full collection: about 1.6%.
KCNQ2 pot – enhances the rat KCNQ2 potassium channel; B-score at 10 µM; CHO-K1 KCNQ2, FluxOR thallium flux fluorescence; hits give high values; AID 2239; 310,000 compounds, 0.54% hits;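 active means fluorescence ratio B-score at least 3 SD of library B-scores, with initial fluorescence B-score within 3 of them, cut at about 5.3 in these data; same plate scores as AID 2156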;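 further: B-score of peak minus minimum over baseline fluorescence ratio after K+ and Tl+ stimulus; positive B-score means potentiation of KCNQ2 with more thallium influx and brighter signal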
KCNQ2 inh – blocks the rat KCNQ2 potassium channel | O88943 | CHO-K1 KCNQ2, FluxOR thallium flux, 20 min; hits give low values | B-score at 10 µM | 310,000 compounds, 1.1% hits;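 active means fluorescence ratio B-score at most minus 3 library SDs, with starting brightness B-score within 2 library SDs, cut at about -5.5 in these data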
Kir21 conf inh – confirmation of mouse Kir2.1 potassium channel inhibitors | AID 2032 | Kir2.1-expressing cells, FluxOR thallium flux fluorescence; hits give low values | Tl flux remaining, % of negative control (hits give low values), % at 10 µM | 2,300 compounds, 41% hits | shares compounds with KCNQ2 pot;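 active means Primary-screen hit whose thallium flux fell at least 3 control SD below untreated wells in both duplicates, with normal baseline fluorescence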;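 further: 0% = blank wells without stimulus and 100% = stimulated no-compound controls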
HEK293 Tl flux – counter-screen for Kir2.1 inhibitors: effect in parental HEK293 cells; shares compounds with KCNQ2 pot; FluxOR thallium flux fluorescence; 0% = unstimulated blank wells; FluxOR signal as % of negative control (100 = no effect), % at 10 µM; 2,300 compounds, 19% hits; AID 2105;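 active means dye signal at least 3 control SD above or below untreated wells in both duplicates, raw fluorescence within 3, either direction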;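 further: percent is based on the flux ratio of peak minus minimum fluorescence over baseline F0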
CHO-K1 ctr – parental CHO-K1 activity in KCNQ2 potentiator counter-screen; shares compounds with KCNQ2 pot; parental CHO-K1 cells, FluxOR thallium flux fluorescence; zero = vehicle mean+3SD, 100% = vehicle-minus-blank window; activity increase over 3SD of controls, % at 10 µM; 1,200 compounds, 43% hits; AID 2282;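 active means signal rise of at least 3 SD above the untreated control mean, in both duplicate wells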;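 further: counter screen of KCNQ2 potentiator hits so any rise reflects channel-independent effects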
KCNQ1 sel pot – human KCNQ1 counter-target activity of KCNQ2 potentiators; shares compounds with KCNQ2 pot; CHO KCNQ1 stable, FluxOR thallium flux fluorescence; beyond 3SD, as % of vehicle-control signal; activation over 3SD threshold, % at 10 µM; 1,200 compounds, 28% hits;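 active means fluorescence ratio rise of at least 3 SD of vehicle wells above their mean, in both replicate wells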;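 further: 0% = vehicle mean plus 3 SD and 100% = vehicle minus unstimulated blank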
Target sequence (P51787 whole entry, looked up): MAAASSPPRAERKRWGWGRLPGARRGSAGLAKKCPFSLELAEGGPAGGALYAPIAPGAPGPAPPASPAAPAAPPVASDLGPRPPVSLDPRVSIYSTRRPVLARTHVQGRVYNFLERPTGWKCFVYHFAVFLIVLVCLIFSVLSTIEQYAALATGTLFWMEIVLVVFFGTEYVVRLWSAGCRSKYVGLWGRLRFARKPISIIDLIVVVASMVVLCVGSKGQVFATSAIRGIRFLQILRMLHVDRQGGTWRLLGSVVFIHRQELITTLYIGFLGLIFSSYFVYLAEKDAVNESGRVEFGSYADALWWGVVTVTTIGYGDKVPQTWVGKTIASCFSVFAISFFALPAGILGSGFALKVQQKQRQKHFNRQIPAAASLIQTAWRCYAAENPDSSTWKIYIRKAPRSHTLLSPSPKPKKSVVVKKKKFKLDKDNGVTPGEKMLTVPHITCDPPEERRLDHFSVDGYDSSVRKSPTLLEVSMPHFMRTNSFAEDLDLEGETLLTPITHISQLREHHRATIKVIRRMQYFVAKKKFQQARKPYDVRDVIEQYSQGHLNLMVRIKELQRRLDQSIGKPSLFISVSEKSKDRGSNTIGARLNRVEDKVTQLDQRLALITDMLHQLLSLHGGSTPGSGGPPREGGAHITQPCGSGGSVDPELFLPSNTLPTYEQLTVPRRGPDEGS
KCNQ2 pot conf – rat KCNQ2 channel potentiator confirmation. potentiation, less the hit threshold, % at 10 µM. 1,200 compounds, 68% hits. CHO-KCNQ2 cells, FluxOR thallium flux fluorescence. AID 2287. shares compounds with KCNQ2 pot;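 active means fluorescence ratio rising 3 SD or more over the vehicle control mean in both replicates, plus primary screen hit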;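 further: peak minus minimum thallium fluorescence divided by baseline after K/Tl stimulus; 0% = vehicle mean plus 3 SD and 100% = vehicle minus unstimulated blank difference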
Kir2-1 sel – mouse Kir2.1 off-target activity of KCNQ2 potentiators; activity over 3SD threshold, % at 10 µM; shares compounds with KCNQ2 pot; 1,200 compounds, 2% hits; HEK293 Kir2.1, FluxOR thallium flux fluorescence;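 active means fluorescence ratio rise of at least 3 SD above the vehicle-control mean, seen in both replicates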;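 further: 0% = vehicle mean plus 3 SD and 100% = vehicle minus no-stimulus blank window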
KCNQ2 W236L MoA – KCNQ2 potentiators acting on retigabine-insensitive rat KCNQ2 W236L mutant | CHO KCNQ2-W236L, automated patch clamp current | shares compounds with KCNQ2 pot | current increase over 3SD of negative controls (%), hits give high values, % at 25 µM | 940 compounds, 10% hits;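 active means current increase at least 3 SD of the untreated controls above them in both duplicate recordings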
* = called active by the depositor.

What do the screens show for `CCN(Cc1ccccc1)C(=O)C1CCN(CC2CC=CCC2)CC1` (stereo not given)?
KCNQ2 inh: inactive

Results for Nc1ncc(Br)cc1S(=O)(=O)Nc1ccccc1F ?
KCNQ2 pot: 0.47; KCNQ2 inh: inactive

Results for NS(=O)(=O)c1ccc(CCNCc2cc(Br)ccc2OCc2ccccc2F)cc1 ?
KCNQ2 inh: inactive; Kir21 conf inh: 64%*; HEK293 Tl flux: inactive

Results for COc1ccc(CCNc2nc3ccccc3n3cnnc23)cc1OC ?
KCNQ2 pot: 0.26; KCNQ2 inh: inactive

How did O/N=C/c1cn(-c2ccccc2)nc1-c1cccnc1 do in these assays?
KCNQ2 inh: inactive

Results for COc1ccc(OC)c(C(=O)c2ccc(C(=O)Nc3cccc4ccccc34)cc2)c1 ?
KCNQ2 inh: inactive

How did COc1ccc(CN(C)CC(O)COC(c2ccc(OC)cc2)c2ccc(OC)cc2)cc1 (stereo not given) do in these assays?
KCNQ2 inh: inactive; Kir21 conf inh: 50%*; HEK293 Tl flux: inactive

How did COc1ccccc1N=Nc1ccc(O)c2ncccc12 do in these assays?
KCNQ2 pot: 6.7*; KCNQ2 inh: inactive; Kir21 conf inh: inactive; HEK293 Tl flux: inactive; CHO-K1 ctr: -7; KCNQ1 sel pot: -21; KCNQ2 pot conf: 1.5*; Kir2-1 sel: -28; KCNQ2 W236L MoA: inactive

Results for Cc1cccc(Nc2nc(N)nc(CN3CCN(c4ccc(F)cc4)CC3)n2)c1 ?
KCNQ2 pot: 6.9*; KCNQ2 inh: inactive; Kir21 conf inh: inactive; HEK293 Tl flux: inactive; CHO-K1 ctr: 44*; KCNQ1 sel pot: -7; KCNQ2 pot conf: -8; Kir2-1 sel: -40; KCNQ2 W236L MoA: inactive

How did CCN=C(NCC)SC1CC(=O)N(CCc2ccccc2)C1=O (stereo not given) do in these assays?
KCNQ2 pot: 1.7; KCNQ2 inh: inactive

Results for Cc1c(Cl)cccc1NC(=O)CCN1C(=O)C2CC=CCC2C1=O (stereo not given) ?
KCNQ2 pot: 0.17; KCNQ2 inh: inactive

How did COc1ccc(Cl)cc1NC(=O)NCC1CCN(Cc2cc(C)ccc2C)CC1 do in these assays?
KCNQ2 inh: inactive

How did CN(C(=O)COC(=O)c1c2c(nc3ccccc13)CCCC2)c1c(N)n(Cc2ccccc2)c(=O)[nH]c1=O do in these assays?
KCNQ2 inh: inactive

What do the screens show for `N#CC1=C(SCc2ccccc2)NC(=O)CC1c1ccco1` (stereo not given)?
KCNQ2 inh: inactive; Kir21 conf inh: 41%*; HEK293 Tl flux: inactive

What do the screens show for `CCCCN(CCCC)CCNC(=O)c1cn(C)c2ccc(S(=O)(=O)N3CCCC3)cc2c1=O`?
KCNQ2 inh: inactive

Results for COc1ccc(S(=O)(=O)Nc2cc3c4c(c2)CC(=O)N4CCC3)cc1C ?
KCNQ2 inh: inactive

Results for O=C1CC(c2ccccc2)CC(O)=C1C=NCc1ccccc1Cl (stereo not given) ?
KCNQ2 inh: inactive

How did O=C(Nc1ccc(F)cc1)c1ccc(CSc2ccc(Cl)cc2)o1 do in these assays?
KCNQ2 pot: 7.2*; KCNQ2 inh: inactive; Kir21 conf inh: inactive; HEK293 Tl flux: inactive; CHO-K1 ctr: 2.2*; KCNQ1 sel pot: 90*; KCNQ2 pot conf: -9; Kir2-1 sel: -44; KCNQ2 W236L MoA: inactive

Results for COCCNC(=O)C(c1ccccc1F)N(C(=O)C(=O)NC1CCCC1)C1CCCCC1 (stereo not given) ?
KCNQ2 pot: 0.6; KCNQ2 inh: inactive

Results for COc1cccc(-c2nn(-c3ccccc3)cc2C(=O)O)c1 ?
KCNQ2 pot: 0.55; KCNQ2 inh: inactive

What do the screens show for `COC(=O)CN1C(=S)N(C)C(=O)/C1=C/c1cccs1`?
KCNQ2 inh: inactive

Results for C/C(=N\NC(=O)c1cccc2ccccc12)c1ccccn1 ?
KCNQ2 inh: inactive

What do the screens show for `Cn1c(N)c(N2CCCCC2)c(=O)n(CC(=O)Nc2ccc(Cl)c(Cl)c2)c1=O`?
KCNQ2 pot: 17*; KCNQ2 inh: inactive; Kir21 conf inh: inactive; HEK293 Tl flux: inactive; CHO-K1 ctr: -7; KCNQ1 sel pot: -15; KCNQ2 pot conf: 47*; Kir2-1 sel: -35; KCNQ2 W236L MoA: inactive

What do the screens show for `O=C1CN(C(=O)CCCc2c[nH]c3ccccc23)c2ccccc2N1`?
KCNQ2 inh: inactive; Kir21 conf inh: 50%*; HEK293 Tl flux: inactive

Results for O=C(NN1CC(C(=O)OCc2ccc(Cl)cc2Cl)CC1=O)c1ccccc1 (stereo not given) ?
KCNQ2 pot: 19*; KCNQ2 inh: inactive; Kir21 conf inh: inactive; HEK293 Tl flux: inactive; CHO-K1 ctr: -22; KCNQ1 sel pot: 68*; KCNQ2 pot conf: 74*; Kir2-1 sel: -31; KCNQ2 W236L MoA: inactive

How did COc1ccc(NC(=O)CSCC(=O)Nc2ccccc2N2CCCCC2)cc1 do in these assays?
KCNQ2 pot: 6.7*; KCNQ2 inh: inactive; CHO-K1 ctr: 19*; KCNQ1 sel pot: 60*; KCNQ2 pot conf: -22; Kir2-1 sel: -65

What do the screens show for `O=C(/C=C/c1ccccc1)CC(O)(c1ccccc1)C(F)(F)F` (stereo not given)?
KCNQ2 inh: inactive; Kir21 conf inh: 62%*; HEK293 Tl flux: inactive

How did C/C(=N\Nc1ccc([N+](=O)[O-])cc1)c1ccc(N)cc1 do in these assays?
KCNQ2 inh: inactive

Results for O=c1c2ccccc2c(C=NCCCN2CCOCC2)c(O)n1Cc1ccc2c(c1)OCO2 ?
KCNQ2 pot: 0.1; KCNQ2 inh: inactive

How did COc1ccccc1NC(=O)c1ccc(NC(=O)Cc2n[nH]c(=O)c3ccccc23)cc1 do in these assays?
KCNQ2 inh: inactive

Results for CC(OC(=O)Cn1[nH]c(=O)c2ccccc2c1=O)C(=O)Nc1ccc(F)cc1 (stereo not given) ?
KCNQ2 pot: 0.69; KCNQ2 inh: inactive

How did CC1CCN(C(=S)NC(=O)c2ccc(C(C)(C)C)cc2)CC1 do in these assays?
KCNQ2 pot: 7.1*; KCNQ2 inh: inactive; CHO-K1 ctr: -11; KCNQ1 sel pot: -14; KCNQ2 pot conf: 5.8*; Kir2-1 sel: -37; KCNQ2 W236L MoA: inactive

How did COc1ccccc1C(=O)Nc1cccc(Oc2c(F)c(F)c(F)c(F)c2F)c1 do in these assays?
KCNQ2 inh: inactive
